PRMT1 FP inh: blocks human protein arginine methyltransferase 1 | inhibition, % at 2.79 µM | recombinant PRMT1, activity-based probe fluorescence polarization | 1.3% of 370,000 active | Q99873;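 active = inhibition above about 21% made by adding two undisclosed values, limit read from the data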
TLR4-MyD88 BLA: inhibitors of human TLR4-MyD88 binding. 0.18% of 200,000 active. inhibition, % at 8.4 µM. HeLa CL3-4 TLR4/MyD88 BLA complementation, FRET ratio. AID 861. O00206+Q99836; in the data active = inhibition above about 25%;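 also: 0% = vehicle and 100% = reference inhibitor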
ABHD5-PLIN5 inh: inhibitors of human ABHD5-perilipin-5 interaction. Q00G26+Q8WTS1. Split G. princeps luciferase complementation, luminescence, 4 h. inhibition, % at 4 µM. 0.78% of 360,000 active;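 active = inhibition above the mean inhibition across every tested compound plus 3 SD, cut at about 22% in these data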;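 also: 0% = DMSO only wells and the 100% control is not disclosed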
TLR9-MyD88 block: blocks human TLR9 binding to MyD88 | Q9NR96+Q99836 | CHO BLA complementation TLR9-MyD88, CCF4 FRET ratio | inhibition, % at 4.98 µM | 0.21% of 340,000 active | AID 504734;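 active = inhibition above the mean over all tested compounds plus 3 SD, cut at about 21% in these data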;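 also: 0% = DMSO only wells and 100% = clavulanate BLA inhibitor control wells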
Exocytosis inh: blocks lytic granule exocytosis; TALL-104 LAMP-1 surface exposure, flow cytometry; cells stimulated with thapsigargin and PMA; inhibition, % at 10 µM; 0.66% of 360,000 active; AID 651702;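 active = inhibition above about 55%, limit read from the data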
NOD2-RIPK2 inh: blocks binding of human NOD2 to RIPK2; O43353; CHO BLA complementation NOD2-RIPK2, CCF4 ratio; inhibition, % at 4.98 µM; 0.38% of 360,000 active; AID 624267; in the data active = inhibition above about 21%;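 also: 0% = vehicle only and 100% = reference blocker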
ABHD5 PLIN5 conf: ABHD5-PLIN5 interaction inhibition, confirmed | 67% of 2,200 active | AID 651612 | shares compounds with ABHD5-PLIN5 inh | inhibition, % at 4 µM | biochemical ABHD5-PLIN5 interaction, luminescence; in the data active = inhibition above about 23%;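 also: 0% = DMSO vehicle wells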
HNF4 split-luc: active in HNF4 split-luciferase counter-screen for ABHD5-PLIN5 inhibitors. shares compounds with ABHD5-PLIN5 inh. HNF4 dimerization, luminescence, biochemical. inhibition, % at 4 µM. 77% of 2,200 active;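 active = mean inhibition across replicate wells exceeding the computed hit threshold, cut at about 13% in these data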;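 also: light from luciferase halves that rejoin when HNF4 fusion proteins dimerize; 0% = DMSO only wells and the 100% control is not given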
NOD2 RIPK2 conf: confirmation of human NOD2-RIPK2 interaction inhibitors; shares compounds with NOD2-RIPK2 inh; CHO cells, NOD2-RIPK2 BLA complementation, CCF4 FRET; inhibition, % at 4.98 µM; 70% of 1,200 active;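 active = mean inhibition across replicates above a set limit taken from the earlier primary screen, cut at about 21% in these data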;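 also: 0% = DMSO-only wells and the high end = clavulanate BLA-blocked wells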
BLA counter: NOD2-RIPK2 counterscreen BLA reporter activity; shares compounds with NOD2-RIPK2 inh; CHO BLA reporter, CCF4 FRET ratio; inhibition, % at 4.98 µM; 57% of 1,200 active; AID 624371;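 active = mean inhibition above the low-control mean inhibition plus three low-control SD, cut at about 11% in these data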;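 also: 0% = DMSO only wells and 100% = clavulanate high control wells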
Granule exo CP1: blocks lytic granule exocytosis; 11% of 1,500 active; TALL-104 cells, LAMP-1 externalization, flow cytometry; stimulated with PMA plus thapsigargin; inhibition, % at 10 µM; shares compounds with Exocytosis inh; AID 651954; in the data active = inhibition above about 60%;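 also: 0% = stimulated vehicle wells and 100% = unstimulated wells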
* marks the source's active call; other numbers are inactive results; . = no result shown. A selection: hits, their analogues and other compounds. The true share with any hit is near 2.6%.

SMILES | PRMT1 FP inh | TLR4-MyD88 BLA | ABHD5-PLIN5 inh | TLR9-MyD88 block | Exocytosis inh | NOD2-RIPK2 inh | ABHD5 PLIN5 conf | HNF4 split-luc | others
Clc1cccc(N2Cc3cc(-c4ccccc4)ccc3-n3nncc3C2)c1 | 9 | . | 72* | . | 99* | 1 | 47* | 27* | Granule exo CP1=-13
CCCCCN1C(=O)c2cc(OC)ccc2[C@@]2(C(=O)OCC)Cc3cc(Cl)ccc3[C@@H]12 | -2 | . | 39* | . | 63* | 46* | 27* | 30* | NOD2 RIPK2 conf=44*;BLA counter=-2;Granule exo CP1=0
COc1ccc(CN2Cc3cnnn3-c3ccccc3C2C#N)cc1 (stereo unspecified) | 4 | . | 58* | -8 | 1 | 45* | 91* | 89* | NOD2 RIPK2 conf=13;BLA counter=-6
O=P(C(=Nc1ccc(Cl)cc1)N1CCOCC1)(N1CCOCC1)N1CCOCC1 | -2 | 3 | 1 | -7 | -1 | 3 | . | .
COc1cc(/C=C2/C(=O)NC(=O)N(c3ccc(C)cc3)C2=O)cc(OC)c1OC | 3 | . | 21 | -14 | 4 | 0 | . | .
C=CCn1cc(C=C2C(=O)N(C)C(=O)N(C)C2=O)c2ccccc21 | 20 | . | 23* | 6 | -6 | 0 | 7 | 5
CCN1C(=O)NC(=O)/C(=C\c2cn(CC(=O)N3CCCCC3)c3ccccc23)C1=O | 15 | . | 26* | 3 | -17 | -12 | 20 | 20*
O=C(Nc1ccccc1OC(=O)N1CCCCC1)N1CCCCC1 | -3 | 0 | 7 | 0 | -2 | -4 | . | .
COc1cc(/C=C2\C(=O)NC(=O)N(c3ccccc3)C2=O)cc(OC)c1OC | 6 | 6 | 18 | -1 | 5 | -10 | . | .
COC(=O)[C@@H]1[C@@H](C(=O)OC)C2(c3ccccc3-c3ccccc32)N(c2ccc(Cl)cc2)N1C#N | 6 | 8 | 78* | 2 | 21 | 71* | 97* | 96* | NOD2 RIPK2 conf=68*;BLA counter=2
CSc1nc(N)c(N=Nc2ccc([As](=O)(O)O)cc2)c(=O)[nH]1 | 12 | . | 66* | -2 | -10 | 1 | 68* | 52*
Cc1ccc(C2NC(=S)NC(c3ccc(C)cc3)C23C(=O)NC(=O)NC3=O)cc1 (stereo unspecified) | 9 | 0 | -3 | 2 | 0 | -11 | . | .
CCC(C)N1Cc2ccccc2C1=N (stereo unspecified) | -2 | -3 | -4 | -3 | 15 | 3 | . | .
Cc1ccc(-c2cc(-c3ccc(C)cc3)[n+](-c3ccccc3)c(-c3ccc(C)cc3)c2)cc1 | . | . | 28* | -14 | 42 | 3 | 9 | 11
Fc1cccc(-c2ccc3c(c2)CN(C(=S)NCCc2ccccc2)Cc2cnnn2-3)c1 | 1 | . | -7 | . | 5 | 2 | . | .
CCOc1cccc(N2C(=O)CC(=O)NC2=O)c1 | 4 | -3 | 17 | -4 | -2 | 2 | . | .
COC(=O)Cn1cc(C=C2C(=O)N(C)C(=O)N(C)C2=O)c2ccccc21 | 19 | . | . | . | . | . | . | .
CCOC(=O)[C@]12Cc3cc(Cl)ccc3[C@H]1N(CC(=O)OC)C(=O)c1ccccc12 | . | . | 38* | . | 8 | 19 | 32* | 34*
Nc1ccccc1C(=O)OCC(=O)N1CCc2ccccc21 | 1 | -5 | -7 | -1 | -2 | -4 | . | .
C=CCN1C(=O)NC(=O)C(CCc2ccncc2)(CCc2ccncc2)C1=O | -3 | -1 | 2 | -3 | 0 | -2 | . | .
O=C1NC(=O)N(c2ccccc2F)C(=O)/C1=C/c1cn(CC(=O)N2CCOCC2)c2ccccc12 | 4 | . | . | . | . | . | . | .
Cc1nc2ccccc2c(=O)n1-c1ccc(Cl)cc1[N+](=O)[O-] | 4 | -1 | -2 | -5 | -4 | 4 | . | .
COc1c(/C=C2/C(=O)NC(=O)N(C)C2=O)c(CCN(C)C(=O)c2ccccc2)cc2c1OCO2 | 20 | . | 20 | -4 | -6 | -5 | . | .
O=C1NC(=O)N(Cc2ccc(F)cc2)C(=O)/C1=C\C=C\c1ccco1 | 20 | . | 29* | -1 | 10 | -2 | 96* | 62*
COC(=O)Cn1cc(/C=C2\C(=O)NC(=O)N(c3ccccc3)C2=O)c2ccccc21 | 1 | . | 24* | 10 | 24 | 13 | 44* | 38*
SMILES | PRMT1 FP inh | TLR4-MyD88 BLA | ABHD5-PLIN5 inh | TLR9-MyD88 block | Exocytosis inh | NOD2-RIPK2 inh | ABHD5 PLIN5 conf | HNF4 split-luc | others
C=CCn1c(O)c(C(C)=Nc2cccc(C(F)(F)F)c2)c(=O)[nH]c1=O | 14 | . | 98* | -9 | -4 | -5 | -2 | 18*
COC(=O)C[C@]1(C(=O)OC)CN(C#N)N(c2ccc(Cl)cc2)C12c1ccccc1-c1ccccc12 | 13 | 4 | 78* | 7 | 8 | 55* | 98* | 97*
CCOC(=O)[C@]12Cc3cc(Cl)ccc3[C@H]1N(C1CCCCC1)C(=O)c1ccccc12 | . | . | 51* | . | 83* | 66* | 40* | 39* | NOD2 RIPK2 conf=68*;BLA counter=0;Granule exo CP1=8
CCN(CC)P(=O)(/C=C(\Cl)c1ccccc1)/C=C(\Cl)c1ccccc1 | -2 | -13 | -1 | 4 | -1 | 16 | . | .
O=P(C(Cl)Cl)(N1CCOCC1)N1CCOCC1 | 0 | . | 2 | 4 | -8 | -13 | . | .
Cn1cccc1/C=C1/C(=O)NC(=O)N(Cc2ccc(F)cc2)C1=O | 6 | . | 4 | 6 | 34 | -2 | . | .
COC(=O)C1=C(c2c(C)noc2C)C[C@@H]2CC[C@H]1N2C(=O)NCCCOC(C)C | -1 | . | 2 | -3 | 6 | 6 | . | .
COc1ccccc1N1C(=O)CC(=O)NC1=O | 1 | . | 27* | 2 | 1 | -1 | 6 | 36*
CCOC(=O)c1[nH]c(C)c(C(=O)N2CCC3(CC2)OCCO3)c1C | 1 | -5 | -6 | 11 | -1 | -4 | . | .
CCOC(=O)[C@]12Cc3cc(OC)ccc3[C@H]1N(C1CCCCC1)C(=O)c1ccccc12 | 2 | . | 40* | . | 67* | 50* | 18 | 32* | NOD2 RIPK2 conf=62*;BLA counter=0;Granule exo CP1=-10
CCOC(=O)[C@]12Cc3cc(Cl)ccc3[C@H]1N(C(C)C)C(=O)c1ccccc12 | -2 | . | 33* | . | 33 | 30* | 25* | 29* | NOD2 RIPK2 conf=67*;BLA counter=3
CN(C)c1ccc(-[n+]2c(-c3ccccc3)cc(-c3ccccc3)cc2-c2ccccc2)cc1 | -2 | 11 | 26* | . | 51 | 1 | 6 | 3
O=c1[nH]c(=S)n(-c2ccccc2)c(O)c1C=NCCN1CCNCC1 | 2 | . | 6 | 9 | -2 | 2 | . | .

Compound activity deposited in PubChem by several laboratories.
